In PubChem BioAssay (NCI):
About 83,000 compounds went through this panel and 20% of them were active in at least one assay; those are over-represented in the sample as a whole.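 A percent growth of 40 corresponds to 60% growth inhibition; 0 means no net growth; -100 means all cells died. Active threshold: below 10.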 Values without a mark were called inactive. Activity calls are given as the source filed them.

Tested on: SK-MEL-5 melanoma
Experiment: NCI-60 one-dose screen, 48 h (100 = growth as untreated, 0 = no growth, -100 = all killed)
Settings: 10 µM
Experimental: Growth inhibition of the SK-MEL-5 human tumor cell line is measured as a screen for anti-cancer activity. Cells are grown in 96 well plates and exposed to the test compound for 48 hours. Compounds are tested at a single concentration, which is 10^-5 M for most compounds. The reported endpoint is percent growth (GI% or GIPRCNT), where numbers from 0 - 100% represent growth inhibition, and numbers from -100% - 0 represent cell death. For example, a value of 40 represents 60% growth inhibition. A value of 0 means no net growth occurred over the course of the experiment. A value of -40 indicates 40% of cells at the beginning of the experiment died by the end of the experiment. A value of -100 means all cells are dead at the end of the experiment.
NCI-60 Human Tumor Cell Lines Screen was performed using the standard one-dose NCI protocol, which is described in more detail at https://dtp.cancer.gov/discovery_development/nci-60/default.htm.
Compounds with GIPRCNT values below 10 were considered active. Activity score was based on GIPRCNT using the following formula: […]
Score is 0 for GIPRCNT values of 100 or above, 50 for GIPRCNT values of 0, and 100 for GIPRCNT values of -100.

| SMILES | growth |
| --- | --- |
| C/C(=C\c1cc(Cl)ccc1OCC(=O)O)[N+](=O)[O-] | 111% |
| COc1ccc(C2OC(N)=C(O)C2=O)cc1OC (stereo not given) | 102% |
| O=[N+]([O-])c1ccc(O)c(S(=O)(=O)O)c1 | 121% |
| O=C(Nc1ccccc1C(=O)NCC1CC1)c1cccs1 | 98.7% |
| CC1(C)Nc2cccc3c(N=Nc4ccc(N=Nc5ccccc5)c5ccccc45)ccc(c23)N1 | 92.9% |
| COc1cc2c(cc1OC)[C@H](C(=O)O)[C@@H](c1ccc(OC(C)C)c(OC)c1)N(C)C2=O | 102% |
| Cc1cc2nc(CC(=O)c3ccccc3)c(=O)[nH]c2cc1C | 96.1% |
| CCCCCCCCCCC(C)Br (stereo not given) | 102% |
| COc1ccc(/C(C#N)=C2C=C/C(=N/O)c3ccccc3\2)cc1 | -28.9% (active) |
| Cc1cc(C)c(N)c(S(=O)(=O)O)c1 | 98.7% |
| CC1(C)N=C(N)N=C(N)N1c1cccc(Br)c1 | 26.7% |
| CCN(CC)CCCC(C)Nc1ccnc(/C=C/c2ccc(Cl)cc2)c1 (stereo not given) | -96.7% (active) |
| COc1cc2c3c(n(C)c(=O)c2cc1OC)-c1cc2c(cc1C3=O)OCO2 | 63.6% |
| C=CCNc1ccccc1 | 102% |
| COc1cc(C2c3cc4c(cc3C3OC(=O)C2C3CO)OCO4)cc(OC)c1OC (stereo not given) | -0.321% (active) |
| Cc1cccc([N+](=O)[O-])c1Cl | 98.8% |
| NC(CSC(c1ccccc1)(c1ccccc1)c1ccccc1)C(=O)O (stereo not given) | 26.3% |
| CCCCC(CC)COC(C)=O (stereo not given) | 105% |
| CC(C)(O)C#CC#CC(C)(C)O | 99% |
| CCOC(=O)CCCS(C)(=O)=O | 102% |

| SMILES | growth |
| --- | --- |
| O=C(c1ccccc1)C1CCC1 | 107% |
| N=c1c(C(=O)OCc2ccccc2)ncc(CCl)n1O | 96.9% |
| C=CC(=O)OCCCCCCCC | 110% |
| N#C/C(=C\c1cc(O)c(O)c(O)c1)C(N)=O | 101% |
| O=[N+]([O-])c1ccc(Cl)c(S(=O)(=O)O)c1 | 104% |
| COc1cccc(Sc2ccc([N+](=O)[O-])c3no[n+]([O-])c23)c1 | 88.9% |
| NCCC(=O)c1ccc(Cl)cc1 | 99.5% |
| COc1cc(C(=O)NC(=S)Nc2ccc3ccccc3c2)cc(OC)c1OC | 55.5% |
| OC1OC(COC(c2ccccc2)(c2ccccc2)c2ccccc2)C(O)C(O)C1O (stereo not given) | 100% |
| CCN1C(=O)/C(=C/C=C/N(C)c2ccccc2)SC1=S | 87.5% |
| O=C(N/N=C\c1cc(Br)cc(Br)c1O)N/N=C/c1cc(Br)cc(Br)c1O | 45.3% |
| O=C(NCc1ccco1)Nc1c(Cl)cc(Cl)cc1Cl | 100% |
| O=S(=O)(O)c1ccc(O)c2ccccc12 | 114% |
| Cc1c(O)cccc1O | 106% |
| CC(C)(N)COS(=O)(=O)O | 102% |
| COc1ccccc1NC(=O)C1=C(C)NC(C)=C(C(=O)Nc2ccccc2OC)C1c1cccc([N+](=O)[O-])c1 | 61.5% |
| O=C(O)c1ccnc(Br)c1 | 93.5% |
| CCC(C)(C)C1CCC(O)CC1 (stereo not given) | 97.8% |
| O=C(Cc1nc2ccc([N+](=O)[O-])cc2nc1CC(=O)c1ccccc1)c1ccccc1 | 55% |
| c1ncc2[nH]cnc2n1 | 97.1% |
